According to PubChem BioAssay AID593 (National Center for Advancing Translational Sciences (NCATS), 2007):
About 540 (0.92%) of roughly 59,000 compounds were called active. Another 33% or so got no clear call; they are omitted. Cut-off read from the data, not from the text of the source: active = max fluorescein-equivalent concentration above about 10 nM; inconclusive = between about 1.1 nM and that limit; inactive = weaker than that. The full list was thinned out, with actives kept by preference.

Test: qHTS Assay for Spectroscopic Profiling in Fluorescein Spectral Region
Settings: Compound autofluorescence, 480/540 nm; max fluorescein-equivalent concentration: stronger effect = higher value; outcome: fluorescein-equivalent
In short: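 Read-out is intrinsic compound fluorescence at 480/540 nm (excitation/emission), expressed as dye-equivalent concentration using a fluorescein standard series run on every plate. Compounds sat 15 min at room temperature in 100 mM Tris, pH 8.0.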

| Compound | max fluorescein-equivalent concentration |
| --- | --- |
| COc1cc(OC)cc(C(=O)Nc2ccc(-c3nc4ccccc4o3)c(O)c2)c1 | inactive |
| Oc1ccccc1CNCc1ccccc1O | inactive |
| Cc1ccccc1-c1nc(N(C)Cc2ccco2)c2ccccc2n1 | inactive |
| COc1ccc(-c2nc3cnc(Oc4ccccc4)nc3n(Cc3cccs3)c2=O)cc1 | inactive |
| Clc1ccc(C=Nc2ccc3c(c2)Cc2ccccc2-3)c(Cl)c1 | inactive |
| CCc1ccc2oc(-c3ccc(N)cc3)nc2c1 | inactive |
| CN1CCN(C(=O)c2ccc(NS(=O)(=O)c3ccccc3)cc2)CC1 | inactive |
| CS(=O)(=O)N(C(=O)NC(=O)NC1CCS(=O)(=O)C1)C1CCCCC1 (configuration not stated) | inactive |
| COc1ccc(C(=O)N/N=C2/C(=O)c3c(C)cc(C)cc3CC2(C)C)cc1 | inactive |
| Cc1cc2c(=O)n(C)c(SCC(=O)c3cc4ccccc4o3)nc2s1 | 13 nM (active) |
| C=CCn1c(COc2ccccc2C)nnc1SCC(=O)O | inactive |
| CCc1ccc(CCC(=O)Nc2ccc(S(N)(=O)=O)cc2)o1 | inactive |
| C=C(C)Cn1c(SCC(=O)NCc2ccco2)nc2sc3c(c2c1=O)CCC3 | inactive |
| CC(C)NC(=O)N1CC[C@@]2(CCCN(C(=O)c3cccn3C)C2)C1 | inactive |
| O=C(c1ccncc1)N1CCC2(CCCN(C(c3ccccc3)c3ccccc3)C2)CC1 | inactive |
| CN(c1ccccc1)c1ccc(/C=c2\s/c(=C(/C#N)C(=O)C(C)(C)C)n(Cc3ccco3)c2=O)cc1 | 34 nM (active) |

| Compound | max fluorescein-equivalent concentration |
| --- | --- |
| O=C(O)CS(=O)c1ccc2c3c(cccc13)C(=O)c1ccccc1-2 (configuration not stated) | 14 nM (active) |
| CCON=C1C(C)(C)C(C)(C)C(C)(C)C1(C)C | inactive |
| O=S(=O)(c1cccs1)N1CCN(Cc2ccccc2)CC1 | inactive |
| COc1ccccc1N1CCN(c2nc3ccccc3n3nnnc23)CC1 | 12 nM (active) |
| COCCn1c(=O)c(CCc2ccccc2)nc2cncnc21 | inactive |
| CN1CCN(c2ccc(NC(=O)COc3ccc(Cl)cc3Cl)cc2)CC1 | inactive |
| O=C(c1ccco1)N1CCC2(CC1)CCN(c1ncccn1)CC2 | inactive |
| CCOCC(=O)Nc1cc(OC)c(Cl)cc1OC | inactive |
| CCCC(=O)Nc1cc(OCC)c(NC(=O)NC2CCCCC2)cc1OCC | inactive |
| Cc1ccccc1C(=O)Nc1cccc(-c2nnc(SCC(=O)O)n2C)c1 | inactive |
| CC12CCC(C(=O)N(CCC#N)CCC#N)(CC1=O)C2(C)C (configuration not stated) | inactive |
| COC(=O)C(C)N(C#N)c1nc(C)nc(C)n1 (configuration not stated) | inactive |
| COc1ccc(C(=O)N(Cc2ccc(N(C)C)cc2)C2CCS(=O)(=O)C2)cc1 (configuration not stated) | inactive |
| CCOC(=O)N1CC=C2C(C#N)=C(N)C(C#N)(C#N)[C@H](c3cccs3)[C@H]2C1 | 12 nM (active) |
| c1ccc2sc(SCCSc3nc4ccccc4s3)nc2c1 | inactive |
| CCN(CC)c1ccc2oc(=O)c(C)nc2c1 | 140 nM (active) |
